# Experimental data as given in paper PMC4552634, “A New Set of Chemical Starting Points with Plasmodium falciparum Transmission-Blocking Potential for Antimalarial Drug Discovery” (PLoS ONE, 2015).
# The whole screen tested about 13,000 compounds, of which about 3,200 (25%) showed an effect of 50% or more. The list shows a part of the results.
# Tested on: P. falciparum stage V gametocytes
# Design: BacTiter-Glo ATP luminescence viability of purified stage V gametocytes in 384-well plates, per cent inhibition versus DMSO
# Settings: 48 h, 5 µM; inhibitor
row,SMILES,% Inhibition
1,COc1ccc2ccc(F)c(CCN3CCC(NCc4cc5c(cn4)OCCO5)CC3)c2n1 [TCMDC-136226],1.241%
2,COc1cc(Nc2nccc(N3CCC(NC(=O)c4cc5ccccc5s4)C3)n2)cc(OC)c1OC (centres unmarked) [TCMDC-133624],0.1379%
3,NC(=O)c1ccc(NC(=O)CN(Cc2ccc(Cl)cc2)S(=O)(=O)c2ccccc2)cc1 [TCMDC-124454],35.94%
4,Cc1cccc2[nH]c(-c3cccc(-c4ccc(NC(=O)NCc5ccccc5)cc4)c3)nc12 [TCMDC-133158],-0.2096%
5,Cc1ccccc1C1CCN(C2CCC(NC(=O)C3=Cc4ccccc4OC3)CC2)CC1 (centres unmarked) [TCMDC-133553],-49.51%
6,O=C(c1ccc([N+](=O)[O-])o1)N1CCC(Cc2ccc(C(F)(F)F)cc2)CC1 [TCMDC-124805],110.5%
7,CCCC(=O)Nc1ccc(Cl)c(NC(=O)COc2cc(C)ccc2C(C)C)c1 [TCMDC-123706],-6.515%
8,O=c1cc(NCCCNCc2cccc(C(F)(F)F)c2Cl)[nH]c2ccccc12 [TCMDC-139421],-19.98%
9,CCCCCCCC1CC(CC(=O)Nc2ccnc3ccc(OC)cc23)CN1C(=O)OC(C)(C)C (centres unmarked) [TCMDC-139304],29.24%
10,COc1cc(NC(=O)Nc2cccc3ccccc23)c(OC)cc1Cl [TCMDC-123751],9.254%
11,CCN(CC)CCN(Cc1ccc(-c2ccc(C(F)(F)F)cc2)nc1)C(=O)Cn1c(SCc2ccc(F)cc2)nc(=O)c2sccc21 [TCMDC-140573],27.02%
12,Cl.c1ccc2c(Nc3ccc(Oc4ccc(Nc5c6ccccc6nc6ccccc56)cc4)cc3)c3ccccc3nc2c1 [TCMDC-124284],101.1%
13,N#Cc1cccc(C(=O)Nc2cccc(-c3ccc(C(=O)Nc4cccnc4)cc3)c2)c1 [TCMDC-133695],-12.11%
14,CC[C@H]1CN2CC[C@@H]1C[C@H]2[C@H](O)c1cc(N2CCSCC2)nc2ccc(OC)cc12 [TCMDC-141424],79.98%
15,CN1CC[C@@H](Oc2cc(CNC(=O)c3ccc(-c4ccc(Cl)cc4)s3)ccc2C(F)(F)F)C1 [TCMDC-136151],-38.31%
16,CC(CON1C(N)=NC(N)=NC1(C)C)Cc1ccc(Cl)cc1Cl (centres unmarked) [TCMDC-131712],20.42%
17,O=C1CSc2ccc(CNC3CCN(CCc4c(F)cnc5ccc(F)cc45)CC3)nc2N1 [TCMDC-135095],-0.4072%
18,Cc1cc(N[C@@H](CC(C)C)C(=O)NCc2cccs2)nc(NCCc2ccc(F)cc2)n1 [TCMDC-134794],46.14%
19,N#Cc1cccc(Nc2cc(C(F)(F)F)nc(Nc3ccccc3)n2)c1 [TCMDC-133458],7.387%
20,O=C(CC1CCCC1)N(CC1CCN(Cc2ccc(C(F)(F)F)cc2)CC1)c1ccc(N2CCOCC2)c(F)c1 [TCMDC-135855],9.841%
21,CCN1CCN(c2ccc(Nc3c4ccccc4nc4ccccc34)cc2)CC1 [TCMDC-124255],96.72%

row,SMILES,% Inhibition
1,CN1C(=C2SC(=Nc3ccc4ncccc4c3)N(Cc3ccccc3)C2=O)Sc2ccc(Cl)cc21 [TCMDC-124118],3.008%
2,COc1ccc2[nH]cc(C3CCN(CCCCCNC(=O)c4ccc(-c5ccccc5)cc4)CC3)c2c1 [TCMDC-139053],30.55%
3,CN1CCCC1CCNc1ncc2c(-c3ccc(NC(=O)Nc4cc(C(F)(F)F)ccc4F)c(F)c3)nn(C)c2n1 (centres unmarked) [TCMDC-141610],99.17%
4,O=C(Nc1ccccc1)Nc1cccc(-c2nn3c(OCC4CCCCN4)cccc3c2-c2ccncc2)c1 (stereo not drawn) [TCMDC-135465],63.4%
5,O=C(c1cc(C(=O)Nc2ccccc2)c(=O)n(-c2ccccc2)c1)c1cc(Cl)ccc1O [TCMDC-124511],30.05%
6,COCCNCc1cccc(-c2ccc3nccc(Nc4cc(O)ccc4C)c3c2)c1 [TCMDC-138480],40.94%
7,Cc1ccc(Cl)cc1NC(=O)c1c(-c2ccccc2Cl)noc1C [TCMDC-124175],-15.67%
8,CCOC(=O)C1=C(C)NC2=C(C(=O)C(C(=O)OC)C(C)C2)C1c1cc(Br)c(OCC)c(OC)c1 (centres unmarked) [TCMDC-125139],94.17%
9,COc1ccc(CCc2ccc(-c3c(C)[nH]c(C)c(Cl)c3=O)cc2)cc1 [TCMDC-135654],77.1%
10,COc1cc(OC)c(OC)cc1CN1CCC2(CC1)CN(Cc1ccc(Cl)c(Cl)c1)C(=O)O2 [TCMDC-132175],23.65%
11,O=C(/C=C/c1ccc(Cl)c(Cl)c1)NCCCCCN1CCN(C(=O)Nc2ccc(C(F)(F)F)cc2)CC1 [TCMDC-135734],-55.55%
12,O=C(NC1CCN(Cc2cccc(C(F)(F)F)c2)CC1)c1ccc(-c2cccc(Cl)c2)s1 [TCMDC-134364],25.17%
13,O=C(/C=C/c1ccccc1Cl)Nc1ccc(Br)c(OCCN2CCCCC2)c1 [TCMDC-140959],-53.57%
14,O=C(Cc1ccc(-n2cnnn2)cc1)N(Cc1cncn1Cc1cccc(C(F)(F)F)c1)CC1CC1 [TCMDC-132461],5.053%
15,CC(C)(C)C(=O)Nc1ccc(C(=O)Nc2cccc(-c3nc4ccccc4[nH]3)c2)cc1 [TCMDC-123720],-0.3051%
16,CC1CCN(c2nc(C(=O)Nc3cccc4c3CCCC4)c(C(C)C)s2)CC1 [TCMDC-134662],11.59%
17,Cc1nc(-c2cccc(C(F)(F)F)c2)n2nc(Nc3ccc(OCCN4CCCC4)cc3)ncc12 [TCMDC-138911],108.6%
18,N[C@@H](CCN1CCC(c2cccc(O)c2)CC1)Cc1ccc(F)c(F)c1 [TCMDC-132126],-7.47%
19,O=C(Nc1cccc(C(F)(F)F)c1)c1ccc(S(=O)(=O)NCC2CCCN2CC2CCCCC2)cc1 (centres unmarked) [TCMDC-133689],-36.87%
20,COc1ccc2ncc(C#N)c(CCN3CCC(NCc4ccc5c(c4)OCCO5)CC3)c2c1 [TCMDC-135664],6.84%
21,CCOC(=O)N1CCN(CCCNc2c3ccccc3nc3ccccc23)CC1.Cl [TCMDC-137544],15.5%

row,SMILES,% Inhibition
1,Cc1ccoc1C(=O)Nc1cccc(-c2cccc(-c3nc4ccc(C(F)(F)F)cc4[nH]3)c2)c1 [TCMDC-136835],10.66%
2,O=C(NCCCCN1CCC(c2ccc3c(c2O)CCCC3)CC1)c1ccc(NC(=O)c2ccc(Cl)cc2)cc1 [TCMDC-138645],88.57%
3,O=C(Nc1ccc(CN2CCOCC2)cc1)c1ccc(-c2ccc(Cl)cc2)o1 [TCMDC-124455],70.13%
4,O=C(N[C@@H](Cc1cc(F)cc(F)c1)[C@H](O)CNCc1cccc(C(F)(F)F)c1)c1cc(C2CCCC2)cc(N2CCCC2=O)c1 [TCMDC-134677],4.624%
5,O=C(/C=C/c1ccc(Cl)c(Cl)c1)NCC[C@@H]1C[C@H]1CCN1CCC(c2c[nH]c3ccccc23)CC1 [TCMDC-139466],86.41%
6,O=C(Nc1cccc(-c2ccc(CN3CCCC3)cc2)c1)c1ccc(Cl)cc1 [TCMDC-132630],10.82%
7,Cc1ccc(C(NC(=O)C2CCCCC2)c2ccc3cccnc3c2O)cc1 (centres unmarked) [TCMDC-123654],50.75%
8,O=C(NCC1Cc2cc(Oc3ccccc3)ccc2O1)c1ccc([N+](=O)[O-])o1 (centres unmarked) [TCMDC-124802],28.95%
9,CC1(C)N=C(N)N=C(N)N1OCCCCON1C(N)=NC(N)=NC1(C)C [TCMDC-131630],2.586%
10,COC(=O)c1cccc(CNCc2ccc(-c3ccc(-c4nc5cccc(C)c5[nH]4)cc3)cc2)c1.O=C(O)C(F)(F)F [TCMDC-132957],77.27%
11,O=C(Nc1ccc(-c2nc3ccccc3[nH]2)cc1)C1CCN(Cc2cccc(F)c2F)CC1 [TCMDC-124682],-38.06%
12,Cc1c(CCc2cccc(F)c2F)[nH]c2ccccc2c1=O [TCMDC-141293],23.35%
13,Cc1c(CNCCCNc2nc3cscc3[nH]2)sc(C(F)F)c1Br [TCMDC-141336],21.93%
14,O=C(O)C(F)(F)F.c1cc(CNCCc2ccncc2)cc(-c2ccc(-c3nc4ccccc4[nH]3)s2)c1 [TCMDC-132842],-14.4%
15,CCCc1cc(OCCCOc2ccccc2)ccc1OCCCON1C(N)=NC(N)=NC1(C)C [TCMDC-131328],103.6%
16,O=C(NCCCN1CCC(N2CCCCC2)CC1)C1=Cc2cc(Br)ccc2OC1 [TCMDC-124696],29.02%
17,CCOCCCn1c(=N)c(C(=O)NC(C)c2ccccc2)cc2c(=O)n3cccc(C)c3nc21 (stereo not drawn) [TCMDC-124348],9.74%
18,O=[N+]([O-])c1cccc(CNCC2CCN(Cc3ccc(Cl)c(Cl)c3)CC2)c1 [TCMDC-141206],3.652%
19,Cc1cc(C(F)(F)F)n2nc(C(=O)N(Cc3cncn3Cc3cccc(F)c3)CC3CC3)cc2n1 [TCMDC-132460],0.2406%
20,COC(=O)c1cccc(N2CCN(CCCNC(=O)/C(=C/C=C/c3cc4cc(Cl)c(Cl)cc4[nH]3)OC)CC2)c1 [TCMDC-139338],20.82%
